# Data as given in the supplement of paper PMC13380429.
# Columns and labels:
# [1] = tested on: Vero E6 infected with SARS-CoV-2; assay: morphology score (similarity to uninfected cells); higher = more like uninfected cells; details: 24 h
# [2] = tested on: Vero E6 infected with SARS-CoV-2; assay: SARS-CoV-2 infection rate relative to infected DMSO; higher = more infection, active = 60 or less; details: 24 h
Compound,morphology score [1],SARS-CoV-2 infection rate [2]
O=C(Cc1ccccc1)Nc1nc2ccc(Cl)cc2c2nc(-c3ccco3)nn12 (10 µM),-0.00361,110% (inactive)
CCOC(=O)C(=O)Nc1cccc(OC)c1C(N)=O (10 µM),-0.179,102% (inactive)
COCCNC(=O)Cn1cnc([N+](=O)[O-])n1 [sanazole] (10 µM),0.122,93% (inactive)
Cn1ncnc1COc1nn2c(-c3cc(F)ccc3F)nnc2cc1C(C)(C)C (10 µM),0.166,96.5% (inactive)
CS(=O)(=O)n1cc2c(n1)CN([C@H]1CO[C@H](c3cc(F)ccc3F)[C@@H](N)C1)C2 [omarigliptin] (10 µM),0.198,107% (inactive)
O=C(Nc1ccccc1)N[C@H]1C[C@H](C(=O)O)Nc2cc(Cl)cc(Cl)c21 (10 µM),-0.146,106% (inactive)
COc1c(O[C@@H]2O[C@H](CO)[C@@H](O)[C@H](O)[C@H]2O)cc2c(c1OC)-c1ccc(SC)c(=O)cc1[C@@H](NC(C)=O)CC2 [thiocolchicoside] (10 µM),-0.00288,114% (inactive)
C[C@]12CCC(=O)C(O)=C1CC[C@@H]1[C@@H]2CC[C@]2(C)C(=O)CC[C@@H]12 [formestane] (10 µM),-0.134,115% (inactive)
CS(=O)(=O)N1CCc2c(-c3cnc(N)nc3)nc(N3CCOCC3)nc21 (0.833333 µM),0.0917,110% (inactive)
CC(=O)c1ccc2c(c1)C(=O)C1(CC1)O2 [spizofurone] (10 µM),-0.0677,112% (inactive)
N#Cc1c[nH]c2c(C(=O)N3CCN(CCc4ccc(F)cc4)CC3)cccc12 [pruvanserin] (10 µM),0.117,98.5% (inactive)
O=C(NCC1CCOCC1)c1cnc(Nc2ccc(Cl)cc2Cl)nc1C(F)(F)F (10 µM),0.326,96% (inactive)
COc1ccc(/C=C\c2cc(OC)c(OC)c(OC)c2)cc1O [combretastatin-A-4] (10 µM),0.000765,98.5% (inactive)
O=C1c2ccccc2C(=O)c2ccccc21 [anthraquinone] (10 µM),0.166,103% (inactive)
CCCCc1oc2ccc(NS(C)(=O)=O)cc2c1C(=O)c1ccc(OCCCN(CCCC)CCCC)cc1 [dronedarone] (0.833333 µM),-0.0676,116% (inactive)
CC(C)(CO)Cc1cc(C(C)(C)C)c(O)c(C(C)(C)C)c1 (10 µM),-0.127,108% (inactive)
CCCc1ncc(C[n+]2ccccc2C)c(N)n1 [amprolium] (10 µM),-0.0897,104% (inactive)
O=C(CN1C(=O)C2(CCCC2)NC[C@H]1c1cc(F)cc(F)c1)Nc1ccc2c(c1)C[C@@]1(C2)C(=O)Nc2ncccc21 (10 µM),0.0766,101% (inactive)
COc1ccc(-c2cc(=O)c3c(O)c(OC)c(O)cc3o2)cc1OC [eupatilin] (10 µM),-0.0115,109% (inactive)
CCCC[C@H](NC(=O)[C@@H]1[C@@H]2[C@H](CN1C(=O)[C@@H](NC(=O)NC1(CS(=O)(=O)C(C)(C)C)CCCCC1)C(C)(C)C)C2(C)C)C(=O)C(=O)NC1CC1 [narlaprevir] (10 µM),0.157,111% (inactive)

Compound,morphology score [1],SARS-CoV-2 infection rate [2]
COc1cc(N2CCOCC2)ccc1Nc1ncc(Cl)c(Nc2ccccc2NS(C)(=O)=O)n1 (10 µM),-0.034,103% (inactive)
O=C(O)COCCN1CCN(C(c2ccccc2)c2ccc(Cl)cc2)CC1 (stereo not given) [cetirizine] (10 µM),0.153,98.2% (inactive)
O=C(O)c1cc(O)c2c3nc4ccccc4oc-3cc(=O)c2n1 [pirenoxine] (10 µM),0.0951,102% (inactive)
CC(N)Cc1ccc(O)cc1 (stereo not given) [hydroxyamphetamine] (10 µM),-0.0633,104% (inactive)
CCCCC(=O)O[C@]1(C(=O)CO)CC[C@H]2[C@@H]3CCC4=CC(=O)CC[C@]4(C)[C@H]3[C@@H](O)C[C@@]21C [hydrocortisone-valerate] (10 µM),0.0807,107% (inactive)
CCCCCCCCCCCCCCCC(=O)OC[C@H](O)[C@H]1OC(=O)C(O)=C1O [L-ascorbyl-6-palmitate] (10 µM),-0.0423,112% (inactive)
Cc1cccn2c(=O)c(-c3nnn[nH]3)cnc12 [pemirolast] (10 µM),0.106,94.5% (inactive)
CCCCC(=O)O[C@]1(C(=O)CO)[C@@H](C)C[C@H]2[C@@H]3CCC4=CC(=O)C=C[C@]4(C)[C@@]3(F)[C@@H](O)C[C@@]21C (10 µM),-0.0636,112% (inactive)
Cc1cc2c(OCC(CNC(C)(C)C)OC(=O)c3ccccc3)cccc2[nH]1 (stereo not given) [bopindolol] (10 µM),0.12,110% (inactive)
CC(C)[C@H](N)C(=O)OCC(CO)OCn1cnc2c(=O)nc(N)[nH]c21 (mixture of isomers) [valganciclovir] (10 µM),0.118,102% (inactive)
CCc1oc2ccccc2c1C(=O)c1cc(Br)c(O)c(Br)c1 [benzbromarone] (10 µM),0.145,85.5% (inactive)
O=C(OCCN1CCOCC1)C1(c2ccccc2)CCCCC1 (10 µM),-0.00229,106% (inactive)
C#C[C@]1(O)CC[C@H]2[C@@H]3CCC4=C(CCC(=O)C4)[C@H]3CC[C@@]21C [noretynodrel] (10 µM),0.0184,108% (inactive)
O=C(O)C[C@H]1CC[C@H](c2ccc(-c3ccc(Nc4ccc(C(F)(F)F)nc4)cn3)cc2)CC1 (10 µM),0.27,73.5% (inactive)
CC1(C)O[C@@H]2C[C@H]3[C@@H]4CCC5=CC(=O)C=C[C@]5(C)[C@@]4(F)[C@@H](O)C[C@]3(C)[C@]2(C(=O)CO)O1 (10 µM),0.0142,109% (inactive)
CCN(CCO)CCCC(C)Nc1ccnc2cc(Cl)ccc12 (stereo not given) [hydroxychloroquine] (10 µM),0.362,88% (inactive)
N=C(N)c1ccc(-c2ccc(-c3ccc(C(=N)N)cc3)o2)cc1 [furamidine] (10 µM),-0.436,98% (inactive)
C[C@@H]1C[C@H]2[C@@H]3C[C@H](F)C4=CC(=O)C=C[C@]4(C)[C@@]3(Cl)[C@@H](O)C[C@]2(C)[C@H]1C(=O)COC(=O)C(C)(C)C [clocortolone-pivalate] (10 µM),0.067,98% (inactive)
CCCOc1ccc(S(=O)(=O)N2CCN(CCO)CC2)cc1-c1nc2c(CCC)cn(CC)c2c(=O)[nH]1 [mirodenafil] (10 µM),0.127,95.5% (inactive)
N#Cc1ncccn1 [2-cyanopyrimidine] (10 µM),0.0613,108% (inactive)

Compound,morphology score [1],SARS-CoV-2 infection rate [2]
CC(C)n1c(/C=C/[C@@H](O)C[C@@H](O)CC(=O)O)c(-c2ccc(F)cc2)c2ccccc21 [fluvastatin] (0.833333 µM),-0.082,115% (inactive)
CNC(=O)[C@H]1O[C@@H](n2cnc3c(NCc4cccc(I)c4)nc(Cl)nc32)[C@H](O)[C@@H]1O (10 µM),-0.0292,107% (inactive)
[Cl][Ru-]([Cl])([Cl])[Cl].[Na+].c1ccc2[nH]ncc2c1.c1ccc2[nH]ncc2c1 (10 µM),0.443,43% (active)
CCCC(C(=O)OCCN(CC)CC)(c1ccccc1)c1ccccc1 [proadifen] (10 µM),0.323,89.5% (inactive)
CC(C)NCC(O)c1ccc([N+](=O)[O-])cc1 (stereo not given) [nifenalol] (10 µM),-0.141,118% (inactive)
Cc1cc(OCC(=O)O)cc(C)c1Cc1ccc(O)c(C(C)C)c1 [sobetirome] (10 µM),0.0763,103% (inactive)
Oc1ccc(Nc2nc(-c3ccc(Cl)cc3)cs2)cc1 (10 µM),0.129,106% (inactive)
Clc1ccc(CSC(Cn2ccnc2)c2ccc(Cl)cc2Cl)cc1 (stereo not given) [sulconazole] (10 µM),-0.0348,110% (inactive)
N[C@@H](CS(=O)O)C(=O)O [L-cysteinesulfinic-acid] (10 µM),-0.0506,108% (inactive)
COc1cc(CNC(=O)CCCC/C=C/C(C)C)ccc1O [capsaicin] (10 µM),0.0697,107% (inactive)
C[C@]12CC[C@H]3[C@@H](CCC4=CC(=O)CC[C@@H]43)[C@@H]1CC[C@@H]2O [Nandrolone] (10 µM),0.24,89.5% (inactive)
C[C@](N)(Cc1ccc(O)c(O)c1)C(=O)O [methyldopa] (10 µM),-0.111,97.5% (inactive)
NC(=O)N1c2ccccc2CC(O)c2ccccc21 (stereo not given) [licarbazepine] (10 µM),0.188,97% (inactive)
Clc1ccc(CO/N=C(\Cn2ccnc2)c2ccc(Cl)cc2Cl)c(Cl)c1 [oxiconazole] (10 µM),-0.0771,114% (inactive)
CCC(=O)O[C@H](CC(=O)O)C[N+](C)(C)C [levocarnitine-propionate] (10 µM),-0.0873,104% (inactive)
O=C(O)Cc1ccccc1Nc1c(Cl)cccc1Cl [diclofenac] (10 µM),-0.00811,106% (inactive)
Cc1noc(-c2ccc(-c3ccc(CC(=O)O)cc3)cc2)c1NC(=O)O[C@H](C)c1ccccc1 (0.833333 µM),0.148,112% (inactive)
COc1cc(NC(=O)c2ccc(-c3ccc(Cl)cc3)o2)cc(OC)c1 (10 µM),0.0298,112% (inactive)
CCC(CC)C(c1ccc(Nc2nc3ccccc3s2)cc1)n1cncn1 (stereo not given) [talarozole] (10 µM),0.326,74.5% (inactive)
CN(C)CCCC(=O)Nc1ccc(C(=O)Nc2cccc(Nc3ncc(Cl)c(-c4c[nH]c5ccccc45)n3)c2)cc1 (10 µM),0.132,101% (inactive)
